Data taken from PubChem BioAssay.
Several values for one entry are separate records, joined by “and”; a condition that tells them apart may be missing. Equal values may be shown once. Activity calls are given as the source filed them. Cut-off read from the data, not from the text of the source: active = inhibition above about 83%; inactive = the rest.

assay: HD-MB03 medulloblastoma cell growth inhibition, synergistic combos for chromothripsis tumors, BGB or cisplatin IC20 combos (AID 1671455); settings: HD-MB03 medulloblastoma cells, at 0.5 µM, stronger effect = higher value;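 note: 0% = vehicle DMSO and 100% = high DMSO as cytotoxic control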

| Compound | inhibition |
| --- | --- |
| CC1CN(c2c(F)c(N)c3c(=O)c(C(=O)O)cn(C4CC4)c3c2F)CC(C)N1 (stereo not drawn) | -2.01% (inactive) |
| CCCCN(Cc1ccc(C(=O)NO)cc1)C(=O)Nc1ccccc1 | 14.8% (inactive) and 3.61% (inactive) |
| O=c1[nH]cnc2c1ncn2C1OC(CO)C(O)C1O (stereo not drawn) | -22.6% (inactive) and -12.7% (inactive) |
| Cc1cc(C=CC#N)cc(C)c1Nc1ccnc(Nc2ccc(C#N)cc2)n1 | -1.33% (inactive) |
| CC(Oc1cc(-c2cnn(C3CCNCC3)c2)cnc1N)c1c(Cl)ccc(F)c1Cl (stereo not drawn) | 3.43% (inactive) |
| O=C(O)c1cc2cccc([N+](=O)[O-])c2[nH]1 | -5.12% (inactive) |
| O=c1[nH]c(=O)n(C2CC(O)C(CO)O2)cc1I (stereo not drawn) | -7.04% (inactive) |

same assay, conditions: HD-MB03 medulloblastoma cells, measured here: combo with BGB at IC20, at 0.5 µM, stronger effect = higher value

| Compound | inhibition |
| --- | --- |
| COc1ccccc1S(=O)(=O)Nc1ccc2c(c1)CN(C)C(=O)N2 | -9.22% |
| Cc1cc(C#N)cc(C)c1Oc1nc(Nc2ccc(C#N)cc2)nc(N)c1Br | 6.5% |
| Nc1ncn(C2OC(CO)C(O)C2O)c(=O)n1 (stereo not drawn) | 4.05% |
| Cc1cc(C)c(Nc2ccnc(Nc3ccc(C#N)cc3)n2)c(C)c1 | -21.5% |
| COc1ccc(CC(N)C(=O)NC2C(CO)OC(n3cnc4c(N(C)C)ncnc43)C2O)cc1 (stereo not drawn) | 88.7% and 99.3% |
| O=c1ccn(C2OC(CO)C(O)C2O)c(=O)[nH]1 (stereo not drawn) | 2.23% and -12.6% |
| CC=C1NC(=O)C2CSSCCC=CC(CC(=O)NC(C(C)C)C(=O)N2)OC(=O)C(C(C)C)NC1=O (stereo not drawn) | 99.8% |
| CN(C)CC(=O)Nc1ccc2[nH]c(=O)c3ccccc3c2c1 | 0.82% and -0.47% and -22% |
| CC1OC(n2cc(F)c(=O)[nH]c2=O)C(O)C1O (stereo not drawn) | -17.8% |
| Nc1ccn(C2OC(CO)C(O)C2(F)F)c(=O)n1 (stereo not drawn) | 87.4% and 87.6% and 86.6% |
| Cc1cn(C2CC(N=[N+]=[N-])C(CO)O2)c(=O)[nH]c1=O (stereo not drawn) | -16.2% and -1.6% |
| CC(C=CC(=O)NO)=CC(C)C(=O)c1ccc(N(C)C)cc1 (stereo not drawn) | 79.1% |
| NC(=S)NN=Cc1ncccc1N | -13% |
| CC(C)(C#N)c1ccc(N2C(=O)OCc3cnc4ccc(-c5cnc6ccccc6c5)cc4c32)cc1 | -14.5% |
| CC1CN(c2c(F)c(N)c3c(=O)c(C(=O)O)cn(C4CC4)c3c2F)CC(C)N1 (stereo not drawn) | -4.41% |
| CCCCN(Cc1ccc(C(=O)NO)cc1)C(=O)Nc1ccccc1 | 8.17% and 6.08% |
| O=c1[nH]cnc2c1ncn2C1OC(CO)C(O)C1O (stereo not drawn) | -22.7% and -11.5% |
| Cc1cc(C=CC#N)cc(C)c1Nc1ccnc(Nc2ccc(C#N)cc2)n1 | -1% |
| CC(Oc1cc(-c2cnn(C3CCNCC3)c2)cnc1N)c1c(Cl)ccc(F)c1Cl (stereo not drawn) | -2.99% |
| O=C(O)c1cc2cccc([N+](=O)[O-])c2[nH]1 | -8.83% |
| O=c1[nH]c(=O)n(C2CC(O)C(CO)O2)cc1I (stereo not drawn) | -3.12% |
